PubChem BioAssay (NCATS)
Unmarked numbers belong to inactive results. Results filed as inconclusive are left out. Where a call stands in place of a potency, no number is given. Activity calls are given as the source filed them. Unless noted, the call rests on the fitted dose curve; in most records, active means well fitted curve in the direction sought with a large enough effect; inconclusive means small, poorly fitted or top-dose-only effect, or another doubt; inactive means no such curve, though single readings can be large; an effect the other way counts as inactive or inconclusive.

Experiments:
[1] = target: Thyrotropin-releasing hormone receptor (Homo sapiens) (UniProt P34981); experiment: qHTS for Small Molecule Agonists and Allosteric Enhancers of Human TRH Receptor: Validation Screen for Agonists (AID 493127;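 active means calcium activation more than 3 SD above the typical response in the agonist read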;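 further: intracellular calcium rise by fluo-8 fluorescence before TRH EC20 addition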); conditions: TRH receptor agonist cell assay; at 2 µM; active compounds read high
How it was run: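 Cells 2000/well, 10% FCS, 18 h 33.5C/5% CO2 → fluo-8 Ca dye, RT 30 min–1.5 h → FDSS baseline 10 × 1 s → compound added → 230 cycles (1 s/cycle) agonist mode. TRH controls.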

[2] = qHTS for Inhibitors of Cell Surface uPA Generation: Validation Assay (AID 493164)
How it was run: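 RAW 264.7 cells (4000/well) were plated overnight, then exposed for 18 h at 37 C, 5% CO2 to compounds in a 7-point 1:5 titration (2.45 nM–38.3 uM final). Intracellular ATP was read by ATP-Lite luminescence.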

[3] = target: Galactokinase (Homo sapiens) (UniProt P51570); experiment: qHTS Validation Assay for Inhibitors of Human Galactokinase (GALK) (AID 493189)
How it was run: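 Enzyme activity is inferred from ATP consumption: human GALK phosphorylates galactose (100 uM) using 35 uM ATP for 1 h at room temperature, and luciferase-based Kinase-Glo Plus reports unconsumed ATP.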

[4] = Validation screen for small molecules that induce DNA re-replication in SW480 colon adenocarcinoma cells (AID 504364)
How it was run: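 250 cells/well; compound pinned in; 48 hr, 37 C, 5% CO2; Hoechst added, 40 min; nuclear fluorescence imaged, 405 ex / 500-530 em; re-replication scored as increase in high-intensity nuclei.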

[5] = target: Peptidyl-prolyl cis-trans isomerase NIMA-interacting 1 (Homo sapiens) (UniProt Q13526); experiment: qHTS Validation Assay to Find Inhibitors of Pin1 (AID 504536; active means well fitted inhibition curve with a large enough effect in the polarisation, with a control signal flat, not every such curve was filed as active; the % refers to the polarisation)
How it was run: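 Fluorescence polarization competition: compounds (titration) displace HiFluor-488-labeled Pin1-1b peptide from Pin1 (0.3 uM final) in pH 7.5 HEPES buffer with DTT, 10 min at room temperature; %Activity normalized to no-enzyme wells, curves fitted.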

[6] = target: Phosphoglycerate kinase, glycosomal (Trypanosoma brucei brucei) (UniProt P07378); experiment: qHTS Validation Assay to Find Inhibitors of Phosphoglycerate Kinase (AID 504547)
How it was run: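 Inhibition of the enzyme is judged by a Kinase-Glo Plus luminescent signal following a one-hour incubation at room temperature. Because 1,3-BPG is unstable, it is made in situ by GAPDH at 100nM final; no-PGK wells define the baseline.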

[7] = target: Voltage-gated inwardly rectifying potassium channel KCNH2 (Homo sapiens) (UniProt Q12809); experiment: qHTS Assay for Small Molecule Inhibitors of the Human hERG Channel Activity (AID 588834);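 further: top concentration of the series differs between compounds; lower thallium flux fluorescence means stronger hERG block; nearly all actives have a fitted effect of over 50% in size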
How it was run: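 Blockade is seen as reduced FluxOR thallium-flux fluorescence in U2OS cells expressing hERG from a BacMam construct, in Opti-MEM with 2% FCS. Concentration-response data fitted to the Hill equation for AC50.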

[8] = target: Glutaminase kidney isoform, mitochondrial (Homo sapiens) (UniProt O94925); experiment: qHTS for Inhibitors of Glutaminase (GLS): LOPAC Validation (AID 624146); further: potency means the concentration at half of the fitted maximal effect; nearly all actives have a fitted effect of over 60% in size
How it was run: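 Read-out is an Amplex red fluorescence increase coupled through glutamate oxidase and HRP, measured before and after 30 min room-temperature incubation. hKGA is in 45 mM KH2PO4 (pH 8.2) with 0.02% Tween-20; glutamine added as 1mM solution.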

[9] = qHTS of Trypanosoma Brucei Inhibitors: LOPAC Validation (AID 624147)
How it was run: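 Screened from lowest to highest concentration, compounds were pinned into TbPYK/substrate mixtures, and ADP (130 uM final) was added. Plates sat at room temperature for 45 min prior to Kinase-Glo Plus detection by luminescence.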

[10] = target: Glucagon-like peptide 1 receptor (Homo sapiens) (UniProt P43220); experiment: qHTS of GLP-1 Receptor Agonists: LOPAC Validation (AID 624148);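 further: luminescence from a luciferase reporter switched on by cAMP; higher luminescence signal means agonism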
How it was run: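 Agonism scored as increased luciferase luminescence driven by cAMP in HEK293 clones carrying GLP-1R. Cells settled 12 hours, received compound for 4-6 hr at 37 deg C, 5% CO2, and were read after 12 min detection reagent at RT.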

[11] = qHTS of Nrf2 Activators: LOPAC Validation (AID 624149)
How it was run: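 Luminescence read-out of ARE-luciferase activation: AREc32_Fluc cells treated with compounds for 24 hr at 37 deg C, then lysed with Steady-Glo for 30 min at room temperature before reading.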

[12] = HTS Assay for Allosteric Antagonists of the Human D2 Dopamine Receptor: Hit Validation in HTRF (AID 624455);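 further: stable D1 dopamine receptor cell line scored for blocking the D1 response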
How it was run: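 First, antagonism was screened by calcium flux in a force-coupled, inducible Hek293 Trex D2 line challenged with EC80 dopamine. Hits then went into an HTRF assay in cells stably expressing D1, testing inhibition of the D1 response.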

[13] = target: Tyrosine-protein kinase Yes (Homo sapiens) (UniProt P07947); experiment: qHTS for small molecule inhibitors of Yes1 kinase: Primary Screen (AID 686947); further: potency means the concentration at half of the fitted maximal effect; nearly all actives have a fitted effect of over 60% in size
How it was run: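 Yes1 (4 nM) preincubated 20 min with compound, then 60 min room-temperature reaction with 0.1 mM ATP and 0.3 mg/mL poly(E4Y) in pH 7.5 Tris, 10 mM MgCl2. ADP measured by ADP-Glo luminescence, normalised to enzyme/no-enzyme controls.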

[14] = qHTS for small molecule inhibitors of Yes1 kinase: Counter Assay (AID 686950);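 further: no kinase present so only ADP-Glo detection of a fixed ADP amount is tested; luminescence from ADP-Glo reporting ADP in a fixed ATP and ADP mixture; series mostly up to about 77 µM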
How it was run: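 Luminescence read-out from ADP-Glo quantifies a fixed ADP amount (0.02 mM ADP with 0.08 mM ATP) after 60 min at room temperature; signal is normalized between DMSO wells with ATP/ADP and with 0.1 mM ATP alone.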

[15] = target: Arylsulfatase A (Homo sapiens) (UniProt P15289); experiment: qHTS screen for enhancers of Arylsulfatase A (ASA1): LOPAC Validation Assay (AID 720538); further: potency means the concentration at half of the fitted maximal effect
How it was run: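 Cell-based enhancement test: residual ASA activity in SV40-transformed I179S patient fibroblasts is measured by pNCS turnover (0.5mM final, 14h, room temperature) following 48h compound incubation; higher fluorescence indicates activation.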

[16] = qHTS for compounds that reverse cellular toxicity of Amyloid beta (A-beta) peptide in yeast: LOPAC Validation Assay (AID 720559)
How it was run: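 Here, A-beta-toxic yeast grow with test compounds at 30 C for 48 hr before optical density at 600 nm is recorded; data are normalized against DMSO and the FeCl3-clioquinol control.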

[17] = qHTS for Activators of Parkin Expression: LOPAC Validation Assay (FLuc Reporter) (AID 720573; further: potency means the concentration at half of the fitted maximal effect)
How it was run: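 Readout is FLuc luminescence from neuronal reporter cells (Parkin promoter, FLuc plus NLuc) after 24 h compound exposure in dose response. Values normalized to neutral DMSO and positive-control compounds.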

[18] = target: T1, Hexokinase-4 (Homo sapiens) + Glucokinase regulatory protein (Homo sapiens) (UniProt P35557+Q14397); experiment: qHTS assay for inhibitors of recombinant human GCK-GKRP interaction: Diaphorase-coupled assay (AID 743205)
How it was run: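 Signal derives from resorufin generated by diaphorase, linked to GCK turnover of glucose (5 mM) and ATP (0.4 mM). Enzyme complex was added after a 20-minute compound preincubation and monitored for 30 minutes.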

[19] = target: T1, Hexokinase-4 (Homo sapiens) + Glucokinase regulatory protein (Homo sapiens); experiment: qHTS assay for inhibitors of recombinant human GCK-GKRP interaction: ADP-Glo assay (AID 743206)
How it was run: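 GST-GCK and FLAG-GKRP (15 nM each in the dispensed mix, with 2 uM S6P) react with 0.4 mM ATP and 5 mM glucose (final) in Hepes pH 7.6 for 60 min at room temperature. ADP is measured by ADP-Glo luminescence.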

T1 sequence (P35557 whole entry, looked up): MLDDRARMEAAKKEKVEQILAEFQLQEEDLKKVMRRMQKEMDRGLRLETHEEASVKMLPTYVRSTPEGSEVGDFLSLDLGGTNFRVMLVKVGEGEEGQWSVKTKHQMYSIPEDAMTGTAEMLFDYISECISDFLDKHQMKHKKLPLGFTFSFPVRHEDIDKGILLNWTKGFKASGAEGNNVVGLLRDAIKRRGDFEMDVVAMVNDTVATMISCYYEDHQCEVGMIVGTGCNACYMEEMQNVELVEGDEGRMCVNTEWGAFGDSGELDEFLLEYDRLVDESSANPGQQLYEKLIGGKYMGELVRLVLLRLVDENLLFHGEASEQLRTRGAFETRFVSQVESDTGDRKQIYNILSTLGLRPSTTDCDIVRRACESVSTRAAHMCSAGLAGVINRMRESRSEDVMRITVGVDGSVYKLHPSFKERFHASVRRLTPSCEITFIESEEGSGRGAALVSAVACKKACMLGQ
T1 sequence (Q14397 whole entry, looked up): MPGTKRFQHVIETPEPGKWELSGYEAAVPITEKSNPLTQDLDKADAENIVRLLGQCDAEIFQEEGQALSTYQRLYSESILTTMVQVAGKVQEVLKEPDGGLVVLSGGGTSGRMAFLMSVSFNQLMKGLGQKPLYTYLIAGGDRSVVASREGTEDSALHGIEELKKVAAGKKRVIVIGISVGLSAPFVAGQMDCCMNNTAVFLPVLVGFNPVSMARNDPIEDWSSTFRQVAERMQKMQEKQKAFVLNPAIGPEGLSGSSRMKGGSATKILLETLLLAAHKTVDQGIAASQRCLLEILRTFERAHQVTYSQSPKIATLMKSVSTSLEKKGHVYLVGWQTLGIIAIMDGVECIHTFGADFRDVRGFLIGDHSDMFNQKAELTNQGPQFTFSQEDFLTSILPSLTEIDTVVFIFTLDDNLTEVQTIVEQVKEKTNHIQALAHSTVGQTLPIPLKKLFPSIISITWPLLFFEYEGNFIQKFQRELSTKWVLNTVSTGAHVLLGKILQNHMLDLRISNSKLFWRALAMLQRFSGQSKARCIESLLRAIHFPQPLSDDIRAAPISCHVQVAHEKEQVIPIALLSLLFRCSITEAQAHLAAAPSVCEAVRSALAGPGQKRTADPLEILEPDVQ
Glutaminase kidney isoform, mitochondrial (Homo sapiens), sequence (O94925 whole entry, looked up, canonical isoform): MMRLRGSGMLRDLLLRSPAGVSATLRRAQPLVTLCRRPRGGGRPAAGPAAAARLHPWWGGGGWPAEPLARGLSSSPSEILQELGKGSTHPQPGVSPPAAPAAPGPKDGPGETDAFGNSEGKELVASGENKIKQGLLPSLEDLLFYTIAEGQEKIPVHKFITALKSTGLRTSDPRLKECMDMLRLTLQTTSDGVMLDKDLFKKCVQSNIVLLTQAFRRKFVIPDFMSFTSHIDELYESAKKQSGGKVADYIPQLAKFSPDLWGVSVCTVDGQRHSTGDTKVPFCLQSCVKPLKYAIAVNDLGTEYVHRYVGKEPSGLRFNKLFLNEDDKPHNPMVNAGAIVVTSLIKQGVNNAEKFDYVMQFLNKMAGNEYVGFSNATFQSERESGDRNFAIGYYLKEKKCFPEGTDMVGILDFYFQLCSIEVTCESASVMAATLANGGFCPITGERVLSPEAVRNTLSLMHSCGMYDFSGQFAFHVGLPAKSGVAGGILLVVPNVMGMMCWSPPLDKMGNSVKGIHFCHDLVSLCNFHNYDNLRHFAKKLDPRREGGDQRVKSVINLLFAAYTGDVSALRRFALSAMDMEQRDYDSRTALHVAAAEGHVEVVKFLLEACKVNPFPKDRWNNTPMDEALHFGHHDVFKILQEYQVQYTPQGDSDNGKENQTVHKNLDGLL
Tyrosine-protein kinase Yes (Homo sapiens), sequence (P07947 whole entry, looked up): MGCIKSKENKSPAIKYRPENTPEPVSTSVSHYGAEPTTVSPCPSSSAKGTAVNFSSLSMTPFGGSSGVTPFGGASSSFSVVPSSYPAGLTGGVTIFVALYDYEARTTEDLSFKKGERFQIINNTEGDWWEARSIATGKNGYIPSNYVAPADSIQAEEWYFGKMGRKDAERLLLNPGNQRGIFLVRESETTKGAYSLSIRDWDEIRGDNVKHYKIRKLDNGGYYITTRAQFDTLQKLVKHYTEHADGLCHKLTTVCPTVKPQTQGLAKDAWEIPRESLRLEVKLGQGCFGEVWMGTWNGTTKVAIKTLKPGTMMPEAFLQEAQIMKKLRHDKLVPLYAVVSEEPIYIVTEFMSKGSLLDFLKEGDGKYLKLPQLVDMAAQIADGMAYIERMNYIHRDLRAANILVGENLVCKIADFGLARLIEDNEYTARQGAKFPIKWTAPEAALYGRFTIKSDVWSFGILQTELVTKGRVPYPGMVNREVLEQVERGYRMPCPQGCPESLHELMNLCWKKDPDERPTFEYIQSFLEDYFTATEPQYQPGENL
Glucagon-like peptide 1 receptor (Homo sapiens), sequence (P43220 whole entry, looked up): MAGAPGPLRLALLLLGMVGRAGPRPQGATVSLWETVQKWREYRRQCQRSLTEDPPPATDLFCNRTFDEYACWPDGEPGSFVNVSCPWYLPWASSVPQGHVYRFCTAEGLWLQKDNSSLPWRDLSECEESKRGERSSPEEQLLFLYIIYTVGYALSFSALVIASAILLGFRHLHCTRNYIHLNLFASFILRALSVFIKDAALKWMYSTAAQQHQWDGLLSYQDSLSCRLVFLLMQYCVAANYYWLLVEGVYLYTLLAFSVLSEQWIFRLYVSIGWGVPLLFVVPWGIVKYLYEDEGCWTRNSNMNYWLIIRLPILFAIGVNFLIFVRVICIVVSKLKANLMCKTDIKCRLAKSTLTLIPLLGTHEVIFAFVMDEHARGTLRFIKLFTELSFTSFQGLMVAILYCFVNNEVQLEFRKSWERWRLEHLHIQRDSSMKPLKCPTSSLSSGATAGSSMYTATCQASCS
Arylsulfatase A (Homo sapiens), sequence (P15289 whole entry, looked up): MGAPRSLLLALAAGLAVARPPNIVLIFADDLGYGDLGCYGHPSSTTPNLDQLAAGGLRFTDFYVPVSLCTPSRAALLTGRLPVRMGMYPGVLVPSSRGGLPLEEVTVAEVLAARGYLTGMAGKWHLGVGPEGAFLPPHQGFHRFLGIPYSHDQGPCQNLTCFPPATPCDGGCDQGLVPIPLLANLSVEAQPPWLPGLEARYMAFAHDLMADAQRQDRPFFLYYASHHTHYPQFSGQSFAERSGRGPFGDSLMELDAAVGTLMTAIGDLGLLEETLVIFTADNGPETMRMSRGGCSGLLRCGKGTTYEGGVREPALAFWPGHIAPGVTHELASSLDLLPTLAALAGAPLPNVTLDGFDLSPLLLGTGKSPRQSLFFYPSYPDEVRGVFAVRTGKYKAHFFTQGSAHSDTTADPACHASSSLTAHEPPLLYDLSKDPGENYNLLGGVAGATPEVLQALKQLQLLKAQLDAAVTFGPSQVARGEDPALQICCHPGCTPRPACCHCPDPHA
Phosphoglycerate kinase, glycosomal (Trypanosoma brucei brucei), sequence (P07378 whole entry, looked up): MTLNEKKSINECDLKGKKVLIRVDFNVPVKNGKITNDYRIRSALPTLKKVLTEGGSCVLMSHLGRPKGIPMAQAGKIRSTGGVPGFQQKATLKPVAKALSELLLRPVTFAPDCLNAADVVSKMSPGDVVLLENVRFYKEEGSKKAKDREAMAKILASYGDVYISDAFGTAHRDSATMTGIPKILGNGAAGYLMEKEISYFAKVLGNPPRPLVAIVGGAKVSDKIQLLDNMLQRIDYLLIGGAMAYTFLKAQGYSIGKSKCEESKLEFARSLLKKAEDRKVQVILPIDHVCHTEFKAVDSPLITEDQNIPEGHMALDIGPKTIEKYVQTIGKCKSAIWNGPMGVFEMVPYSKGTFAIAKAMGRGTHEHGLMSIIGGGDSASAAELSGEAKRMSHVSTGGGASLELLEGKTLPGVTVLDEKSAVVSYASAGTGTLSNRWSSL
Galactokinase (Homo sapiens), sequence (P51570 whole entry, looked up): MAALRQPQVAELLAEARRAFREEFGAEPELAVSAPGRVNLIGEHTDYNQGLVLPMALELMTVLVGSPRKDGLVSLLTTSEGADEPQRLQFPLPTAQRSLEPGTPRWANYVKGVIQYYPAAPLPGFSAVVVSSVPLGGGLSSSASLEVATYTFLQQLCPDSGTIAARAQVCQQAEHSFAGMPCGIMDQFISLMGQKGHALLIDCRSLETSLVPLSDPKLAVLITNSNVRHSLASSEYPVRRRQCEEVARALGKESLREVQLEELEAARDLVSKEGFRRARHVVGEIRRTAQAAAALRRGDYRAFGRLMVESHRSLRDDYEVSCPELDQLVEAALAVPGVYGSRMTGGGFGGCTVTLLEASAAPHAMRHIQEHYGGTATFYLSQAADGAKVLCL
Thyrotropin-releasing hormone receptor (Homo sapiens), sequence (P34981 whole entry, looked up): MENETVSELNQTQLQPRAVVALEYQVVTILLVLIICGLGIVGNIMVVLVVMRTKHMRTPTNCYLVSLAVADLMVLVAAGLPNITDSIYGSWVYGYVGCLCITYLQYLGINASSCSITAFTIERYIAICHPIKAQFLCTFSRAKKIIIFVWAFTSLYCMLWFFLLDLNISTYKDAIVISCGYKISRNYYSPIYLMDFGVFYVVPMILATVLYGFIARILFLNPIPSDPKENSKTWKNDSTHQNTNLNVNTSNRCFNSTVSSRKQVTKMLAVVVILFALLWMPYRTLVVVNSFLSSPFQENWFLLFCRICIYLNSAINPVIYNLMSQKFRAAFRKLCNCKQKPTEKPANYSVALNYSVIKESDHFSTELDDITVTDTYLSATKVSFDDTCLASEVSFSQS
Peptidyl-prolyl cis-trans isomerase NIMA-interacting 1 (Homo sapiens), sequence (Q13526 whole entry, looked up): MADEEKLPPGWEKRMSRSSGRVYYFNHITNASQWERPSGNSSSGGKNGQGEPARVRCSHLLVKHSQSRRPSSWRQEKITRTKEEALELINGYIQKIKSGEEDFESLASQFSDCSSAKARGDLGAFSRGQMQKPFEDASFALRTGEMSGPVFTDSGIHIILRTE

O=Nc1c(-c2c(O)[nH]c3ccccc23)[nH]c2ccccc12
activation [1]: -6% | outcome [2]: inactive | outcome [3]: inactive | outcome [4]: inactive | Potency [5]: inactive | Potency [6]: inactive | Potency [7]: inactive | Potency [8]: 11.2 µM (active) | outcome [9]: inactive | outcome [10]: inactive | outcome [11]: inactive | outcome [12]: inactive | Potency [13]: 0.772 µM (active) | outcome [14]: inactive | Potency [15]: 10.7 µM (active) | outcome [16]: inactive | Potency [17]: 10.3 µM (active) | outcome [18]: inactive | outcome [19]: inactive
